# Experimental data as given in PubChem BioAssay (NCATS).
# Inconclusive results are not listed. Active and inactive are the calls of the source. The call rests on the fitted dose curve; in most records, active means well fitted activation curve with a large enough effect; inconclusive means small, poorly fitted or top-dose-only effect; inactive means no such curve, though single readings can be large or run the other way.
# Target: Rap guanine nucleotide exchange factor 3 (Homo sapiens) (UniProt O95398)
# Sequence (O95398 whole entry, looked up): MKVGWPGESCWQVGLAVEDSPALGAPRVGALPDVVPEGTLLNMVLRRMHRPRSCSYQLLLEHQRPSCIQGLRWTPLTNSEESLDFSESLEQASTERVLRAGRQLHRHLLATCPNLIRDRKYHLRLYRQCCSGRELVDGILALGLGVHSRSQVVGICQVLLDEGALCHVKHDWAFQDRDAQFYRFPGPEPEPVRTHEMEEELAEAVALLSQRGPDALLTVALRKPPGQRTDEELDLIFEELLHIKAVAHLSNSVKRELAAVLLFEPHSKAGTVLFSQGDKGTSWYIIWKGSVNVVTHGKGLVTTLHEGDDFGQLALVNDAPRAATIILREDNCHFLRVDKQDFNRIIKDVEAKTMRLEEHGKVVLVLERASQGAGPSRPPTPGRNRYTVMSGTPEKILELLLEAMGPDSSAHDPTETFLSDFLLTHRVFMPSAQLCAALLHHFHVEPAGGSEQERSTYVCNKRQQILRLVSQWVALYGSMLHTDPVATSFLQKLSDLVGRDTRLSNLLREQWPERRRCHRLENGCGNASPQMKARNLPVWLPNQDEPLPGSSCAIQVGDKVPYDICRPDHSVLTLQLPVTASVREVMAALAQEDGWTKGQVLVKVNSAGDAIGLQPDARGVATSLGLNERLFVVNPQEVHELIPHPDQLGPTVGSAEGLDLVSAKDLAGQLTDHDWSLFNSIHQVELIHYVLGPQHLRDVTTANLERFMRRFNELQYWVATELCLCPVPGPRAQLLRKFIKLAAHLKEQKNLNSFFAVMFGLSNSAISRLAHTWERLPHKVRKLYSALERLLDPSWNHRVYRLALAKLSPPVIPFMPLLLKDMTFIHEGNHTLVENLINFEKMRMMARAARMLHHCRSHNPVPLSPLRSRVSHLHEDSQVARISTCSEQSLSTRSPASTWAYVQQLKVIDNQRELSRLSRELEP
# Assay: Confirmatory qHTS for agonist of cAMP-regulated guanine nucleotide exchange factor 3 (EPAC1) (AID 1645881);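 further: EPAC1 catalysed release of BODIPY-GDP from Rap1B seen as fluorescence loss; 100% = effect of cAMP agonist control; nearly all actives have a fitted effect of over 75% in size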
# Conditions: EPAC1 Rap1B BODIPY-GDP exchange fluorescence; series mostly up to 154 µM; activation: at the top concentration
row,Compound,activation
1,Cc1ccc(C(=O)Nc2cccc(-c3ccc(N4CCOCC4)nn3)c2)cc1C,7.4% (inactive)
2,Nc1ccc(SC(F)(F)F)cc1C(=O)c1ccccc1,-10.9% (inactive)
3,CS/C(=C\C(=O)c1ccco1)Nc1ccccc1Cl,17.5% (inactive)
4,O=c1nc(/C=C/c2cccn2-c2ccc([N+](=O)[O-])cc2)cc(C(F)(F)F)[nH]1,8.12% (inactive)
5,COc1ccc(OC)c(-n2c(SC)nnc2-c2c[nH]c3ccccc23)c1,8.16% (inactive)
6,COc1ccc(-c2cc(C(F)(F)F)c3c(n2)sc2c(O)cc(=O)[nH]c23)c(OC)c1,24% (inactive)
7,COc1cc(NC(=O)c2cccc([N+](=O)[O-])c2)ccc1NC(=O)c1ccco1,-1.87% (inactive)
8,O=C1C(=O)c2cccnc2-c2ncccc21,1.08% (inactive)
9,O=c1[nH]cc(N=Cc2cc(Cl)cc(Cl)c2O)c(=O)[nH]1,-4.64% (inactive)
10,O=S(=O)(Nc1cc(Sc2ncn[nH]2)c(O)c2ccccc12)c1ccccc1,22.7% (inactive)
11,COc1ccc(-n2c(NC(=O)c3ccco3)c(C#N)c3nc4ccccc4nc32)cc1,9.96% (inactive)
12,O=C(O)c1ccn2c(C(=O)c3ccc(Cl)cc3)c(-c3ccccc3)cc2c1,-4.58% (inactive)
13,O=C(O)/C=C\C(=O)Nc1ccccc1C#Cc1ccc(Br)cc1,6.1% (inactive)
14,Cc1ccc(C)c(N2CCN(C(=O)c3ccc4c(=O)n5c(nc4c3)CCCCC5)CC2)c1,-3.67% (inactive)
15,Cc1ccc(Cn2ccnc2SCC(=O)Nc2ccc3c(c2)OCO3)cc1,-1.98% (inactive)
16,O=C(CSc1nc(O)cc(=O)n1-c1ccccc1)Nc1nc2ccccc2s1,2.13% (inactive)
17,CCOc1cccc(CNc2ccc(O)cc2)c1OCc1ccc(Cl)cc1,3.47% (inactive)
18,O=C(NCc1ccc2c(c1)CCN2C(=O)c1ccccc1)Nc1cccc(C(F)(F)F)c1,-15.9% (inactive)
19,COc1ccc(N2Cc3cccc(C(=O)Nc4ccc(C(C)C)cc4)c3C2=O)cc1,-4.12% (inactive)
20,O=C(COC(=O)C1(c2ccc(Cl)cc2)CCCC1)NCc1ccco1,16.7% (inactive)

row,Compound,activation
1,Nc1ccccc1C(=O)NNc1c2ccccc2nc2ccccc12,12.7% (inactive)
2,Cc1ccc(OCC(=O)Nc2ccc(C)c(S(=O)(=O)N3CCCCCC3)c2)c([N+](=O)[O-])n1,6.57% (inactive)
3,Cc1ccc(-c2nc(-c3cc4cccc(OCc5ccc(F)cc5)c4oc3=O)no2)cc1,5.62% (inactive)
4,CCc1ccc(/C=C2\SC(=S)N(CCCC(=O)Nc3ccccc3C(=O)O)C2=O)cc1,-3.12% (inactive)
5,Cc1ccc(C(C[N+](=O)[O-])c2c(-c3ccccc3O)[nH][nH]c2=O)cc1 (stereo not given),-5.68% (inactive)
6,CCOC(=O)Cc1cc(=O)n2[nH]c(-c3ccccc3)c(-c3ccccc3)c2n1,12.9% (inactive)
7,COc1cc2c(cc1OC)C(c1ccc(Cl)cc1)N(c1ccc(C)c(F)c1)C(=O)C2 (stereo not given),9.93% (inactive)
8,COC(=O)CC1(C(=O)OC)Oc2ccc(Br)cc2C(=O)N1c1cccc(Cl)c1Cl (stereo not given),17.8% (inactive)
9,Cc1ccc(Nc2c(-c3ccccn3)nc3cccc(C)n23)cc1,13.1% (inactive)
10,Cn1c(=O)c2c(-c3ccccc3Br)n(Cc3ccccc3)cc2n(C)c1=O,-6.08% (inactive)
11,COc1cn(-c2ccccc2)nc1C(=O)Nc1ccc(C)cc1Cl,7.07% (inactive)
12,O=[N+]([O-])c1cc(Br)ccc1NS(=O)(=O)c1ccccc1,-2.57% (inactive)
13,O=C(OCC1OC(n2ncc(=O)[nH]c2=O)C(OC(=O)c2ccccc2)C1OC(=O)c1ccccc1)c1ccccc1 (stereo not given),-5.44% (inactive)
14,CC(CNC(=O)c1sc2ncccc2c1-n1cccc1)c1ccccc1 (stereo not given),13.5% (inactive)
15,Cc1cc(CSc2ccc(Cl)cc2)ccc1N,12.8% (inactive)
16,COc1ccc(Nc2cc(C(=O)NCCCN3CCN(c4ccccc4F)CC3)c3ccccc3n2)c(OC)c1,-5.39% (inactive)
17,CC(C)c1ccc(/C=C/C(=O)Nc2ccc(CN3CCOCC3)cc2)cc1,17.8% (inactive)
18,Cc1cccc(N2CCN(C(=O)c3[nH]c(C(F)(F)F)nc3-c3ccccc3)CC2)c1C,14.1% (inactive)
19,O=C1C=C(Nc2cccc3cccnc23)c2ccccc2C1=O,19.8% (inactive)
20,O=C1C(=O)c2ccc(-c3ccccc3)cc2-c2ccccc21,6.1% (inactive)

# Target: Rap guanine nucleotide exchange factor 4 (Homo sapiens) (UniProt Q8WZA2)
# Sequence (Q8WZA2 whole entry, looked up): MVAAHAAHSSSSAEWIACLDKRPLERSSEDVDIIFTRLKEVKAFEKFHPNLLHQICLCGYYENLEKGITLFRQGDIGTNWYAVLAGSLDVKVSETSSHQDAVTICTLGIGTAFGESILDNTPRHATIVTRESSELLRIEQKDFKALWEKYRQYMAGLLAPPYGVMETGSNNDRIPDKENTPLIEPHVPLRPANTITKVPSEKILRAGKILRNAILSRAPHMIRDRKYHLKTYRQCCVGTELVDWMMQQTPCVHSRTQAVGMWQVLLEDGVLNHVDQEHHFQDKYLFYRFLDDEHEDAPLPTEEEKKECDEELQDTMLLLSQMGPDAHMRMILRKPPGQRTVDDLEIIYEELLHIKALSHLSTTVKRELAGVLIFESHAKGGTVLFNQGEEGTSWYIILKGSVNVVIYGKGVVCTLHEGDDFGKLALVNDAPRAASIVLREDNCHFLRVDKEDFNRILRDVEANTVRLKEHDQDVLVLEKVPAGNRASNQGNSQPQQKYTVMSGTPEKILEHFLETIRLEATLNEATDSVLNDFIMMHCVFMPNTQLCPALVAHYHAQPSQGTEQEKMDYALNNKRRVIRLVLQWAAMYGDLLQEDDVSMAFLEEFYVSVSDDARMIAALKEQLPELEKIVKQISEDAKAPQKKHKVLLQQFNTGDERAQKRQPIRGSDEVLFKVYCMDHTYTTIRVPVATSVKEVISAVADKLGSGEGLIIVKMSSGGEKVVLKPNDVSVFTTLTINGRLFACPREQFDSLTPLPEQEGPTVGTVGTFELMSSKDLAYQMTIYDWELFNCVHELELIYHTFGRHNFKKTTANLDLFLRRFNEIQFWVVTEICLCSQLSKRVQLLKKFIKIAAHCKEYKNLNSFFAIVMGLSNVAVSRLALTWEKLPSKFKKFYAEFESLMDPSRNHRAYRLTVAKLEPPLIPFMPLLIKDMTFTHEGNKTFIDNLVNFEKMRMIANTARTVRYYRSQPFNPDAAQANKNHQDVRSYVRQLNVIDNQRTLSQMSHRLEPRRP
# Assay: Confirmatory qHTS for agonist of cAMP-regulated guanine nucleotide exchange factor 4 (EPAC2) (AID 1645884);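 further: nucleotide exchange releases bodipy-GDP from Rap1 and this lowers its fluorescence; on the % scale 0 is the no-effect control and ±100 the full control effect; nearly all actives have a fitted effect of over 65% in size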
# Conditions: EPAC2 GEF activity, Rap1B-BODIPY-GDP fluorescence; series mostly up to 154 µM; activation: at the top concentration
row,Compound,activation
1,Cc1ccc(C(=O)Nc2cccc(-c3ccc(N4CCOCC4)nn3)c2)cc1C,0% (inactive)
2,Nc1ccc(SC(F)(F)F)cc1C(=O)c1ccccc1,"-2.87% [at 17.1 µM, percent relative to cAMP agonist control] (inactive)"
3,CS/C(=C\C(=O)c1ccco1)Nc1ccccc1Cl,17.7% (inactive)
4,O=c1nc(/C=C/c2cccn2-c2ccc([N+](=O)[O-])cc2)cc(C(F)(F)F)[nH]1,8.6% (inactive)
5,COc1ccc(OC)c(-n2c(SC)nnc2-c2c[nH]c3ccccc23)c1,0.557% (inactive)
6,COc1ccc(-c2cc(C(F)(F)F)c3c(n2)sc2c(O)cc(=O)[nH]c23)c(OC)c1,5.07% (inactive)
7,COc1cc(NC(=O)c2cccc([N+](=O)[O-])c2)ccc1NC(=O)c1ccco1,-7.47% (inactive)
8,O=C1C(=O)c2cccnc2-c2ncccc21,11.2% (inactive)
9,O=c1[nH]cc(N=Cc2cc(Cl)cc(Cl)c2O)c(=O)[nH]1,-9.7% (inactive)
10,O=S(=O)(Nc1cc(Sc2ncn[nH]2)c(O)c2ccccc12)c1ccccc1,"4.4% [at 17.1 µM, percent relative to cAMP agonist control] (inactive)"
11,COc1ccc(-n2c(NC(=O)c3ccco3)c(C#N)c3nc4ccccc4nc32)cc1,0% (inactive)
12,O=C(O)c1ccn2c(C(=O)c3ccc(Cl)cc3)c(-c3ccccc3)cc2c1,-12.6% (inactive)
13,O=C(O)/C=C\C(=O)Nc1ccccc1C#Cc1ccc(Br)cc1,3.43% (inactive)
14,Cc1ccc(C)c(N2CCN(C(=O)c3ccc4c(=O)n5c(nc4c3)CCCCC5)CC2)c1,"5.24% [at 17.1 µM, percent relative to cAMP agonist control] (inactive)"
15,Cc1ccc(Cn2ccnc2SCC(=O)Nc2ccc3c(c2)OCO3)cc1,"-32.2% [at 83.8 µM, percent relative to cAMP agonist control] (inactive)"
16,O=C(CSc1nc(O)cc(=O)n1-c1ccccc1)Nc1nc2ccccc2s1,5.69% (inactive)
17,CCOc1cccc(CNc2ccc(O)cc2)c1OCc1ccc(Cl)cc1,0% (inactive)
18,O=C(NCc1ccc2c(c1)CCN2C(=O)c1ccccc1)Nc1cccc(C(F)(F)F)c1,"5.63% [at 83.8 µM, percent relative to cAMP agonist control] (inactive)"
19,COc1ccc(N2Cc3cccc(C(=O)Nc4ccc(C(C)C)cc4)c3C2=O)cc1,"-6.79% [at 83.8 µM, percent relative to cAMP agonist control] (inactive)"
20,O=C(COC(=O)C1(c2ccc(Cl)cc2)CCCC1)NCc1ccco1,16.2% (inactive)

row,Compound,activation
1,Nc1ccccc1C(=O)NNc1c2ccccc2nc2ccccc12,18% (inactive)
2,Cc1ccc(OCC(=O)Nc2ccc(C)c(S(=O)(=O)N3CCCCCC3)c2)c([N+](=O)[O-])n1,10.3% (inactive)
3,Cc1ccc(-c2nc(-c3cc4cccc(OCc5ccc(F)cc5)c4oc3=O)no2)cc1,"0% [at 83.8 µM, percent relative to cAMP agonist control] (inactive)"
4,CCc1ccc(/C=C2\SC(=S)N(CCCC(=O)Nc3ccccc3C(=O)O)C2=O)cc1,"7.93% [at 17.1 µM, percent relative to cAMP agonist control] (inactive)"
5,Cc1ccc(C(C[N+](=O)[O-])c2c(-c3ccccc3O)[nH][nH]c2=O)cc1 (stereo not given),"3.05% [at 17.1 µM, percent relative to cAMP agonist control] (inactive)"
6,CCOC(=O)Cc1cc(=O)n2[nH]c(-c3ccccc3)c(-c3ccccc3)c2n1,9.18% (inactive)
7,COc1cc2c(cc1OC)C(c1ccc(Cl)cc1)N(c1ccc(C)c(F)c1)C(=O)C2 (stereo not given),"1.47% [at 83.8 µM, percent relative to cAMP agonist control] (inactive)"
8,COC(=O)CC1(C(=O)OC)Oc2ccc(Br)cc2C(=O)N1c1cccc(Cl)c1Cl (stereo not given),17.3% (inactive)
9,Cc1ccc(Nc2c(-c3ccccn3)nc3cccc(C)n23)cc1,0% (inactive)
10,Cn1c(=O)c2c(-c3ccccc3Br)n(Cc3ccccc3)cc2n(C)c1=O,"-29.8% [at 83.8 µM, percent relative to cAMP agonist control] (inactive)"
11,COc1cn(-c2ccccc2)nc1C(=O)Nc1ccc(C)cc1Cl,2.13% (inactive)
12,O=[N+]([O-])c1cc(Br)ccc1NS(=O)(=O)c1ccccc1,"-2.03% [at 17.1 µM, percent relative to cAMP agonist control] (inactive)"
13,O=C(OCC1OC(n2ncc(=O)[nH]c2=O)C(OC(=O)c2ccccc2)C1OC(=O)c1ccccc1)c1ccccc1 (stereo not given),"0.888% [at 17.1 µM, percent relative to cAMP agonist control] (inactive)"
14,CC(CNC(=O)c1sc2ncccc2c1-n1cccc1)c1ccccc1 (stereo not given),"16.7% [at 83.8 µM, percent relative to cAMP agonist control] (inactive)"
15,Cc1cc(CSc2ccc(Cl)cc2)ccc1N,8.49% (inactive)
16,COc1ccc(Nc2cc(C(=O)NCCCN3CCN(c4ccccc4F)CC3)c3ccccc3n2)c(OC)c1,"-5.18% [at 83.8 µM, percent relative to cAMP agonist control] (inactive)"
17,CC(C)c1ccc(/C=C/C(=O)Nc2ccc(CN3CCOCC3)cc2)cc1,7.48% (inactive)
18,Cc1cccc(N2CCN(C(=O)c3[nH]c(C(F)(F)F)nc3-c3ccccc3)CC2)c1C,0% (inactive)
19,O=C1C=C(Nc2cccc3cccnc23)c2ccccc2C1=O,0% (inactive)
20,O=C1C(=O)c2ccc(-c3ccccc3)cc2-c2ccccc21,5.73% (inactive)
